Source: PubChem BioAssay (EPA / NIEHS)
Results filed as inconclusive are left out. Active and inactive are the calls of the source. Rule for the calls: active = hit-call score of the fitted dose curve at least 0.9, where 1 is the maximum; inconclusive = response in the unintended direction; inactive = score below 0.9.

molecular target: Estrogen receptor (Homo sapiens) (UniProt P03372); test: OT_ER_ERaERa_0480: Odyssey Thera (OT) 8-hour HEK293T Protein-Complementation Assay for Estrogen Receptor-alpha/-alpha Homodimer (AID 2283351);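 note: rise in fluorescence from reassembled reporter fragments on ERα LBD homodimer in nucleus or whole cell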
Method: OT_ER_ERaERa_0480 is a cell-based assay that uses HEK293T, a human kidney cell line, with measurements taken at 8 hours after chemical dosing in a 384-well plate.OT_ER_ERaERa_0480 is one of one assay component(s) measured or calculated from the OT_ER_ERaERa_0480 assay. It is designed to make measurements of protein fragment complementation, a form of binding reporter, as detected with fluorescence intensity signals by Protein-fragment Complementation technology.Data from the assay component OT_ER_ERaERa_0480 was analyzed into 1 assay endpoint. This assay endpoint, OT_ER_ERaERa_0480, was analyzed in the positive analysis fitting direction relative to DMSO as the negative control and baseline of activity. Using a type of binding reporter, measures of receptor for gain-of-signal activity can be used to understand the binding at the pathway-level as they relate to the gene ESR1. Furthermore, this assay endpoint can be referred to as a primary readout, because the performed assay has only produced 1 assay endpoint. To generalize the intended target to other relatable targets, this assay endpoint is annotated to the nuclear receptor intended target family, where the subfamily is steroidal.
Protein-fragment complementation assay, or PCA, is a method for the identification and quantification of protein-protein interactions. In the PCA, the proteins of interest ("bait" and "prey") are each covalently linked to fragments of a third protein (e.g. DHFR, which acts as a "reporter"). Interaction between the bait and the prey proteins brings the fragments of the reporter protein in close proximity to allow them to form a functional reporter protein whose activity can be measured. The OT ER alpha / ER alpha assay is a homodimer PCA of the ligand binding domain (amino acids 310-547) of human ER alpha stably expressed in HEK293T cells. […] Fluorescent signal in the basal state of the assay is very low and is primarily punctuate and cytoplasmic. Modulation of this assay is quantified as an increase in mean fluorescence intensity in the nucleus (for agonists) or in the nucleus and cytoplasm (antagonists) relative to vehicle controls, and can be quantified on a high content imaging device or a laser scanning cytometer. The latter instrument is favored for this assay because of the rapid mode of data acquisition, the ability to acquire data from the entire cell population in a well (as opposed to a fraction of the well on the high content devices) and the larger dynamic range typically achieved with this instrument. To assess sensitivity of the ER alpha/ER alpha LBD assay to ligand, cells were treated with the ER agonist 17 beta-estradiol (E2) in 10-point concentration- response format for 8 hours and monitored response on a laser scanning plate cytometer (Acumen eX3; TTP Lab Tech).

Chain of Estrogen receptor (Homo sapiens) (P03372 whole entry, looked up, the tested form may be a part): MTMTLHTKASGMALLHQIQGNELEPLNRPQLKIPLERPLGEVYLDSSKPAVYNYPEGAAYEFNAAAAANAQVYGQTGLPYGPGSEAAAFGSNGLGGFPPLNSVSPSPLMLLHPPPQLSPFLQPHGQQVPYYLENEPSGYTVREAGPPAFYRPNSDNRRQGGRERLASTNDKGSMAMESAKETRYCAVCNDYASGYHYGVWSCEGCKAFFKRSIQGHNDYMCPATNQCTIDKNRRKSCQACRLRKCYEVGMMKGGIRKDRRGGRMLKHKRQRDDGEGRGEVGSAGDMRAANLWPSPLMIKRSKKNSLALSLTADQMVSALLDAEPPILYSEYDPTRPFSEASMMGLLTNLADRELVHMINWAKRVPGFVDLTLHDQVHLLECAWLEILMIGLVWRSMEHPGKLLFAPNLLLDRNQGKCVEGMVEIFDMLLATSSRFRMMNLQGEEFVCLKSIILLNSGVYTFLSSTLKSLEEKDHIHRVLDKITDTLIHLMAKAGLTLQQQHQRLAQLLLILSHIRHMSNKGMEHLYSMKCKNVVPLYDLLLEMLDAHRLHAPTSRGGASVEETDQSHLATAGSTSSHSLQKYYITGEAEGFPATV

Row | SMILES | AC50 | outcome
1 | O=C(OCC1CCC2OC2C1)C1CCC2OC2C1 (stereo not given) | 12.1 µM (active) | 
2 | CCCCOCCOC(=O)COc1nc(Cl)c(Cl)cc1Cl |  | inactive
3 | O=C(C(Cl)Cl)N1CCOC12CCCCC2 |  | inactive
4 | Oc1ccc(Cl)cc1Cc1cc(Cl)ccc1O |  | inactive
5 | CCN(CCC#N)c1ccc(N=Nc2c(Cl)cc([N+](=O)[O-])cc2Cl)cc1 |  | inactive
6 | CCCCCCCOC(=O)CCC |  | inactive
7 | Cc1ccc(N/N=c2\c(=O)cc/c(=N/Nc3ccc(S(=O)(=O)O)cc3)c2=O)c(C)c1 |  | inactive
8 | CCCCCCCCO[C@@H]1O[C@H](CO)[C@@H](O)[C@H](O)[C@H]1O |  | inactive
9 | CCCCCCCC[N+](C)(CCCCCCCC)CCCCCCCC |  | inactive
10 | O=C1CCCC1 |  | inactive
11 | CC1=NN(c2cc(S(=O)(=O)O)ccc2Cl)C(=O)C1N=Nc1ccccc1 (stereo not given) |  | inactive
12 | CC(C)C1=CC2=CC[C@@H]3[C@](C)(CCC[C@@]3(C)C(=O)O)[C@H]2CC1 |  | inactive
13 | Cc1cc(C)c(C)cc1C |  | inactive
14 | CCCCCCCCCCCCCOP(=O)(O)O |  | inactive
15 | CC(C)(C)c1ccc(-c2ccc(C(C)(C)C)cc2)cc1 |  | inactive
16 | CCCCCCCC/C=C\CCCCCCCC(=O)O |  | inactive
17 | CCCCCCCC/C=C\CCCCCCCC(=O)OCCO |  | inactive
18 | O=C1C(N(CO)C(=O)NCO)N(CO)C(=O)N1CO (stereo not given) |  | inactive
19 | CC1=CC[C@H]2C[C@@H]1C2(C)C |  | inactive
20 | Cn1c([N+](=O)[O-])cnc1COC(N)=O |  | inactive

Row | SMILES | AC50 | outcome
21 | CN(C)c1ccc(C(=N)c2ccc(N(C)C)cc2)cc1 | 59.1 µM (active) | 
22 | c1ccc2c(c1)ccc1cc3c(ccc4ccccc43)cc12 |  | inactive
23 | O=C(C=Cc1ccccc1)OCc1ccccc1 |  | inactive
24 | CCCc1ccc(OC)cc1 |  | inactive
25 | O=C(O)CCCC[C@@H]1SC[C@@H]2NC(=O)N[C@@H]21 |  | inactive
26 | CCOC(=O)Cc1cccc2ccccc12 |  | inactive
27 | CCCCC/C=C\CCC=O |  | inactive
28 | Cc1cc(C)c(C(=O)O)c(C)c1 |  | inactive
29 | OC1CCCC1 |  | inactive
30 | CCCCC/C=C\C/C=C\CCCCCCCC(=O)OC |  | inactive
31 | CCO[Si](C)(OCC)OCC |  | inactive
32 | O=S1(=O)OC(c2ccc(O)cc2)(c2ccc(O)cc2)c2ccccc21 |  | inactive
33 | CC(C)c1ccc2cc(C(C)C)ccc2c1 |  | inactive
34 | C1CN(SSN2CCOCC2)CCO1 |  | inactive
35 | Cc1ccc(C(C)c2ccc(C)c(C)c2)cc1C | 70.3 µM (active) | 
36 | C=C1C2CCC(C2)C1(C)C (stereo not given) |  | inactive
37 | COC(=O)c1c(C)cc(O)c(C)c1O |  | inactive
38 | NC(=O)N=NC(N)=O |  | inactive
39 | CCCCCCC1(C)CCC(=O)O1 (stereo not given) |  | inactive
40 | CO[Si](OC)(OC)c1ccccc1 |  | inactive
